m5-HT2A agonist = mouse Htr2a agonists via beta-arrestin recruitment, primary screen, cell-based, luminescence. 5-hydroxytryptamine receptor 2A (Mus musculus), P35363. CHO-K1 mHTR2A beta-arrestin complementation; percent of 30 µM serotonin response. activation, % at 7.6 µM. hit rate 0.66% among 360,000. AID 624169, 2012;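 active = activation above a run cutoff, the mean activation of all tested compounds plus 3 SD, cut at about 14% in these data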;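 note: 0% = plate median of compound wells and 100% = 30 µM serotonin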
LANA-H2B inh = blockers of LANA interaction with H2A/H2B – biochemical, FP readout, HTS, primary screen. Protein LANA1 (Human herpesvirus 8 type P (isolate GK18)), Q9QR71. cell-free LANA-H2A/H2B peptide, fluorescence polarization. inhibition, % (no concentration beside the values). hit rate 0.6% among 320,000; in the data active = inhibition mostly above about 10%, no sharp cut-off; inactive = mostly below about 6.7%
HDAC3 inh = HDAC3 deacetylase inhibitors, primary screen, biochemical, fluorescence, cell-free homogeneous. Histone deacetylase 3 (Homo sapiens), O15379. recombinant HDAC3, fluorogenic peptide/trypsin coupled. inhibition, % at 8.3 µM. hit rate 0.15% among 320,000; in the data active = inhibition above about 26%, passing the limit was not always enough
Fh CTSL1 inh = Fasciola hepatica cathepsin L1 inhibitors, primary screen, counter-screen for PFM18AAP inhibitor project, biochemical, QFRET, fluorogenic peptide substrate; recombinant F. hepatica cathepsin L1, Z-Leu-Arg-MCA fluorescence; inhibition, % at 5.96 µM; hit rate 0.49% among 300,000; AID 1906, 2009;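 active = inhibition above the mean of all tested compounds plus 3 SD, set per screening campaign, cut at about 17% in these data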;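 note: 0% = plate median of test compound wells and 100% = 1 µM Z-Phe-Ala-diazomethylketone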
OPRM1 ag = OPRM1 agonists via beta-arrestin recruitment, confirmation, counter-screen for mouse HTR2A agonist project, cell-based, luminescence, single concentration. shares compounds with m5-HT2A agonist. U2OS OPRM1 beta-arrestin PathHunter; DMSO 0%, DAMGO 9.3 µM 100%. activation, % at 9.3 µM. hit rate 5.3% among 2,300;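 active = mean activation above the mean of DMSO-only wells plus 3 SD, cut at about 0.5% in these data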
Target sequence (P35372 whole entry, looked up): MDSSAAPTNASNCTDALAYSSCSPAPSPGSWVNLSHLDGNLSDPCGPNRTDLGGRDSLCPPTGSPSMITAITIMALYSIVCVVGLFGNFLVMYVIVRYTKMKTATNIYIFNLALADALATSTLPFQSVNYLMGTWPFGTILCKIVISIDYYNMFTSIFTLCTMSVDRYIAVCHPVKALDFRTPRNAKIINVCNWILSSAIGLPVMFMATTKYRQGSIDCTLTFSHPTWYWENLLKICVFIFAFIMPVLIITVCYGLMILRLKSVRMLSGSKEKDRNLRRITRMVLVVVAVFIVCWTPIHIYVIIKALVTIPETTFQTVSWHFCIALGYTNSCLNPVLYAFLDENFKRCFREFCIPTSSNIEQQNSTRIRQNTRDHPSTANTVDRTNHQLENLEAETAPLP
m5-HT2A ag conf = mouse HTR2A agonists, beta-arrestin recruitment, confirmation, cell-based, luminescence, CHO-K1 PathHunter, triplicate. shares compounds with m5-HT2A agonist. DMSO 0%, 30 µM serotonin 100%. activation, % at 7.6 µM. hit rate 19% among 2,300;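 active = mean activation across triplicates above the hit threshold derived in the original primary screen, cut at about 15% in these data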
Active calls of the source: *; u = inconclusive; x = no result given. A selection: hits, their analogues and other compounds. The true share with any hit is near 1.7%.

SMILES	m5-HT2A agonist	LANA-H2B inh	HDAC3 inh	Fh CTSL1 inh	OPRM1 ag	m5-HT2A ag conf
Cc1ccc(C(=O)NCCNC(=O)CN2CCOCC2)cc1	15*	3	-1	-2	-1	-2
CCC(C)[C@H](NC(=O)N1CCn2c1nc1ccccc12)C(=O)NCCc1ccc(OC)c(OC)c1 (some centres not stated)	-3	-1	-5	3	x	x
O=C(Nc1ccccc1)C1=C(O)CC(c2ccco2)CC1=Nc1ccccc1 (configuration not stated)	5	-4	-1	4	x	x
Cc1cc(C)c(OCCCNCc2ccccc2)c(Br)c1	20*	2	3	-3	0	4
O=C(O)C1=CCNCC1	18*	4	-9	2	-1	2
CN(C)C(CNC(=O)c1ccc(NC(=O)c2cccs2)cc1)c1ccccc1 (configuration not stated)	-9	3	-5	-1	x	x
Cc1ccc(S(=O)(=O)n2nc(OC(=O)c3ccccc3C)cc2N)cc1	-6	-3	5	0	x	x
COc1ccccc1CNC(=O)COC(=O)c1ccc2c(=O)n3c(nc2c1)CCCCC3	18*	1	-5	x	-1	0
CCOc1ccc(C(=O)NCC(=O)NNC(=O)C2COc3ccccc3O2)cc1OCC (configuration not stated)	19*	-2	-7	2	-1	-3
COc1ccc(OC)c(-c2cc(C(=O)N/N=C/c3cc(OC)c(OC)cc3OC)c3ccccc3n2)c1	8	3	-22	2	x	x
Cc1ccccc1C(=O)O/N=C(\c1ccccc1)c1ccccn1	23*	2	15	-2	-1	43*
CC1CC(=O)Nc2ccccc2N1C(=O)CSc1nnnn1C (configuration not stated)	7	-3	-7	x	x	x
O=S(=O)(c1ccc(OCC(O)CN2CCN(c3ccccc3O)CC2)cc1)N1CCOCC1 (configuration not stated)	19*	-10	3	1	-1	46*
COc1ccc(OC)c(C(=O)N(C)C2CCCN(Cc3ccccc3F)C2)c1 (configuration not stated)	2	-1	5	-6	x	x
CC(C(=O)Nc1cccc(S(=O)(=O)N2CCOCC2)c1)N1CCN(C/C=C/c2ccccc2)CC1 (configuration not stated)	17*	3	-4	2	-1	21*
Cc1ccccc1NC(=S)NCc1ccc2c(c1)cc(C)n2C	20*	-1	-1	-2	-1	1
COc1ccc(OC)c(CN2CCN(C(=O)c3cccs3)CC2)c1	33*	-11	-2	-2	0.8*	91*
Cc1ccc(NC(=O)CSc2nc(N)cc(=O)[nH]2)cc1S(=O)(=O)N1CCCCCC1	16*	-1	-1	x	-1	-5
C(=NOCc1ccccc1)c1cccnc1	4	x	x	x	x	x
OC(c1cccc(Cl)c1)c1nc(/C=C/c2ccccc2)cs1 (configuration not stated)	15*	x	x	x	0	-5
Cc1ccc(NC(=O)CSc2nc3ccccc3c(=O)n2CCCN2CCCCC2)cc1Cl	30*	-4	6	1	0	10
CCCc1[nH]nc2c1C(c1ccsc1)C(C#N)=C(N)O2 (configuration not stated)	21*	6	0	2	-1	-4
COc1ccc(S(=O)(=O)N2CCC(N3CCN(Cc4ccccc4)CC3)CC2)cc1	22*	2	-3	-2	-1	42*
COCCC(=O)N1CCc2ccc(NC(=O)c3ccc(C(F)(F)F)cc3)cc2C1	32*	-3	9	8	1.2*	1
Cc1cc(Cn2nnnc2-c2ccncc2)cc(C)c1O	6	-1	3	-1	x	x
SMILES	m5-HT2A agonist	LANA-H2B inh	HDAC3 inh	Fh CTSL1 inh	OPRM1 ag	m5-HT2A ag conf
CN1CCN(Cc2nnc(-c3ccccc3)o2)CC1	2	-2	-13	-4	x	x
COc1ccc(CN(C)c2ncnc(N)n2)cc1	19*	-3	-7	3	-1	-3
CN(C)C(=O)C1CC(=O)OC12CCCCC2 (configuration not stated)	3	0	-2	-4	x	x
O=C(CSc1ncccn1)Nc1cccc(S(=O)(=O)N2CCOCC2)c1	-2	-3	-3	x	x	x
CC(=O)NCCC(=O)Nc1ncc(S(=O)(=O)c2ccc([N+](=O)[O-])cc2)s1	4	1	-1	3	x	x
COc1ccc(S(=O)(=O)N(CC(=O)NCc2ccncc2)c2ccc(C)cc2)cc1Br	-7	-5	3	-2	x	x
C=CCn1c(SCC(=O)NCC(=O)OCC)nnc1-c1cccc(OC)c1	20*	3	-3	1	-1	-3
CC1=C(C(=O)N(C)C)CC(CC(=O)NC2CCCCC2)C(=O)N1CCCN1CCCC1=O (configuration not stated)	16*	x	x	x	-1	-4
O=C(NCc1ccccn1)Nc1cccc(F)c1	-2	1	-1	5	x	x
C/C(Cl)=C/Cn1c(SCC(C)C)nc2c1c(=O)[nH]c(=O)n2C	-3	10	-3	-4	x	x
COc1cc(C)c(S(=O)(=O)NCc2ccc3c(c2)OCO3)cc1C	29*	-8	x	0	0	0
O=S1(=O)N[C@@H](Cc2ccccc2)COc2cc(N3CCSCC3)ccc21	-1	x	x	x	x	x
COCCN(CC(=O)Nc1cccc(C)c1C)C(=O)c1ccc(S(=O)(=O)N2CCOCC2)cc1	0	x	x	x	x	x
COCCCNC(=S)NNC(=O)c1cc(C2CC2)nc2ccccc12	-3	0	0	x	x	x
Cc1ccc(-c2ccc3c(c2)O[C@H](CN(C)Cc2cncnc2)[C@@H](C)CN([C@H](C)CO)S3(=O)=O)cc1	-2	x	x	x	x	x
CC1CN(C(C)C)C(=S)NC1=O (configuration not stated)	1	x	x	x	x	x
Cc1ccc(C(=O)N2CCN(c3ncnc4c(C)csc34)CC2)cc1	6	7	-1	-8	x	x
Cn1nc(-c2ccccc2)nc1-c1ccccc1	6	-2	-6	1	x	x
Oc1c(/C=N/c2ccccn2)sc2ccccc12	15*	-1	-2	3	0	-2
CCN(CC(=O)NCc1ccc(Cl)cc1)C(=O)CSCC(=O)Nc1ccc(OC)cc1	8	-4	u	-1	x	x
Clc1ncccc1OCc1ccccc1	1	-4	-4	0	x	x
O=C(NCC(=O)N1CCN(S(=O)(=O)c2ccc3c(c2)OCCO3)CC1)c1ccccc1F	15*	5	-4	x	-1	-3
COC(=O)C1=C(Cn2cnc3ccccc32)NC(=O)NC1c1cc(C)ccc1C (configuration not stated)	73*	2	5	1	x	46*
c1ccc(CCN=C2CCCc3c2[nH]c2ccccc32)cc1	15*	-1	-2	2	0	28*
O=[N+]([O-])c1cccc(/C=N/Nc2ccccn2)c1	4	1	-1	-1	x	x
COc1ccc(NC(=O)C[C@H]2C(=O)N(CCc3ccccc3)C[C@@H]2c2ccc(OC)cc2)cc1	-3	x	x	x	x	x

Screens deposited in PubChem by several laboratories.
